For 13 compounds, outcome and AC50 results are on record in PubChem BioAssay (EPA / NIEHS).

Results filed as inconclusive are left out. Activity calls are given as the source filed them. How the source made its calls: active means hit-call score of the fitted dose curve at least 0.9, where 1 is the maximum; inconclusive means response in the unintended direction; inactive means score below 0.9.

Test [1] addresses human Peroxisome Proliferator-activated Receptor alpha (PPARa), PPARA (gene 5465) (UniProt Q07869). As to the kind of experiment: ATG_PPARa_TRANS: Attagene TRANS-FACTORIAL HepG2 Assay for human Peroxisome Proliferator-activated Receptor alpha (PPARa) (AID 2283001).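 On AC50: potency for gain of reporter signal over DMSO so agonist or activator.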 In a few lines:
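Reporter transcripts quantified by RT-PCR plus capillary electrophoresis after 24 h treatment, fitted upward relative to DMSO. Cells: human HepG2 transiently carrying multiple GAL4-UAS reporter units driven by NR-Gal4 chimeras.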

Test [2] addresses human Peroxisome Proliferator-activated Receptor delta (PPARd), PPARD (gene 5467) (UniProt Q03181). The test is described as follows: ATG_PPARd_TRANS: Attagene TRANS-FACTORIAL HepG2 Assay for human Peroxisome Proliferator-activated Receptor delta (PPARd) (AID 2283002). In a few lines: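 Read-out is induced reporter mRNA, quantified by RT-PCR with fluorescent labelling and capillary electrophoresis after 24 h dosing. Cells are HepG2 transiently carrying multiple GAL4-UAS reporter units driven by exogenous NR-GAL4 chimeras; DMSO serves as baseline.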

Test [3] addresses Nuclear receptor subfamily 1 group I member 2 (Homo sapiens) (UniProt O75469). As to the kind of experiment: ATG_PXR_TRANS: Attagene TRANS-FACTORIAL HepG2 Assay for human Pregnane X Receptor (PXR) (AID 2283008). In a few lines: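 HepG2 transfected (FuGene 6) with GAL4-UAS reporter units + PXR-Gal4 chimera; dosed 24 h. Total RNA → oligo(dT) RT → PCR → 6-FAM primer extension → HpaI cut → CE. Gain-of-signal vs DMSO.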

Test [4] concerns the target Retinoic acid receptor RXR-alpha (Homo sapiens) (UniProt P19793). The test is described as follows: ATG_RXRa_TRANS: Attagene TRANS-FACTORIAL HepG2 Assay for human Retinoid X Receptor alpha (RXRa) (AID 2283012). In a few lines: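 Measures exogenous chimeric NR-GAL4 activity in transfected HepG2 liver cells after 24 h of dosing. Induced reporter mRNA was detected by RT-PCR with capillary electrophoresis, and gain of signal was analysed against DMSO.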

Test [5] addresses human Retinoic Acid Receptor beta (RARb), RARB (gene 5915) (UniProt P10826). As to the kind of experiment: ATG_RARb_TRANS: Attagene TRANS-FACTORIAL HepG2 Assay for human Retinoic Acid Receptor beta (AID 2283004). A digest of the protocol:
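HepG2 cells transiently transfected with multiplexed GAL4-UAS reporter units expressing chimeric NR–Gal4 fusions; 24 h compound exposure. Reporter mRNA quantified by RT-PCR, 6-FAM labelling, HpaI digestion and capillary electrophoresis; gain-of-signal fitted against DMSO baseline.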

The target of test [6] is Peroxisome proliferator-activated receptor gamma (Homo sapiens) (UniProt P37231). As to the kind of experiment: ATG_PPARg_TRANS: Attagene TRANS-FACTORIAL HepG2 Assay for human Peroxisome Proliferator-activated Receptor-gamma (PPARg) (AID 2283007). In a few lines:
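HepG2 cells are transiently transfected with GAL4-UAS reporter units driven by chimeric NR-Gal4 fusions and dosed for 24 h. Reporter mRNA is quantified by RT-PCR, 6-FAM labelling, HpaI digestion and capillary electrophoresis. Induction is scored against DMSO.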

Test [7] concerns the target human RAR-related Orphan Receptor beta (RORb), RORB (gene 6096) (UniProt Q92753). The test is described as follows: ATG_RORb_TRANS: Attagene TRANS-FACTORIAL HepG2 Assay for human RAR-related Orphan Receptor beta (RORb) (AID 2283010). In a few lines: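 Transfect HepG2 with multiple GAL4-UAS reporter transcription units; dose chemicals for 24 h; isolate RNA, reverse-transcribe and PCR-amplify reporter sequences; label, digest and resolve fragments by capillary electrophoresis; fit increases relative to DMSO.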

Test [8] deals with human Retinoid X Receptor beta (RXRb), RXRB (gene 6257) (UniProt P28702). The test is described as follows: ATG_RXRb_TRANS: Attagene TRANS-FACTORIAL HepG2 Assay for human Retinoid X Receptor beta (RXRb) (AID 2283013). In a few lines:
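Chimeric receptor-Gal4 activity was assessed in transiently transfected human HepG2 cells after 24 h exposure. Transcripts from GAL4-UAS reporters were quantified by fluorescent RT-PCR and capillary electrophoresis, with DMSO as negative control and baseline.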

The target in test [9] is human RAR-related Orphan Receptor gamma (RORg), RORC (gene 6097) (UniProt P51449). The test is described as follows: ATG_RORg_TRANS: Attagene TRANS-FACTORIAL HepG2 Assay for human RAR-related Orphan Receptor gamma (RORg) (AID 2283011). A digest of the protocol:
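Readout: reporter transcript induction (RT-PCR, fluorescent primer extension, capillary electrophoresis) after 24 h compound exposure of transiently transfected HepG2 cells carrying a RORg-Gal4 chimera and GAL4-UAS reporters; DMSO served as baseline, with increasing signal fitted.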

For test [10], the target named is human Thyroid Receptor alpha (THRa1), THRA (gene 7067) (UniProt P10827). As to the kind of experiment: ATG_THRa1_TRANS: Attagene TRANS-FACTORIAL HepG2 Assay for human Thyroid Receptor alpha (THRa1) (AID 2283014). A digest of the protocol: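 HepG2 cells transiently transfected with multiplexed GAL4-UAS reporter units for exogenous chimeric THRa1-Gal4; reporter mRNA measured 24 h after dosing by RT-PCR, 6-FAM labelling, HpaI digestion and capillary electrophoresis. Gain-of-signal fitted versus DMSO baseline.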

Test [11] deals with Retinoic acid receptor alpha (Homo sapiens) (UniProt P10276). As to the kind of experiment: ATG_RARa_TRANS: Attagene TRANS-FACTORIAL HepG2 Assay for human Retinoic Acid Receptor alpha (RARa) (AID 2283005). In a few lines:
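Reporter transcripts, measured by RT-PCR with fluorescent labeling and capillary electrophoresis after 24 h dosing, reflect activity of an exogenous human RARa–GAL4 fusion in transiently transfected HepG2. Fitted for increase relative to DMSO.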

For test [12], the target named is human Retinoic Acid Receptor gamma (RARg), RARG (gene 5916) (UniProt P13631). As to the kind of experiment: ATG_RARg_TRANS: Attagene TRANS-FACTORIAL HepG2 Assay for human Retinoic Acid Receptor gamma (RARg) (AID 2283009). In a few lines: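 TRANS format measured activity of exogenous NR-GAL4 fusion (RARg) in transfected HepG2 liver cells after 24 h dosing. Induced reporter RNA was detected by RT-PCR/capillary electrophoresis fluorescence, analysed in the positive direction against DMSO.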

Broadly, the AC50 is the midpoint of the concentration-response curve, whichever way the signal moves.

Sequence of Retinoic acid receptor alpha (Homo sapiens) (P10276 whole entry, looked up, the tested form may be a part): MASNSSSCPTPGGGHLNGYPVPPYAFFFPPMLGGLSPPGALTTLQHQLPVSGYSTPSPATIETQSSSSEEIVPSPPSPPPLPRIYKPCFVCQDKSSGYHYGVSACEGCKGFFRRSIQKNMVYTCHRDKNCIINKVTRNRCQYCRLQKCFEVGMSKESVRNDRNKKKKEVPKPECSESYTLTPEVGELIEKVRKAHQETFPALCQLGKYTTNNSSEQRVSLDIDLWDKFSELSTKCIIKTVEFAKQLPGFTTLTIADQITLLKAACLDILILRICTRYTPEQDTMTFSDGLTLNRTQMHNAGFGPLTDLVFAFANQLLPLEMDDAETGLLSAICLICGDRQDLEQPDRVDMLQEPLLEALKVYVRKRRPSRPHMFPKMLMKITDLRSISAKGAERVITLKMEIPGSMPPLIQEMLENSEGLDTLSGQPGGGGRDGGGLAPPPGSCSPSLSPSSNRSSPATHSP
Sequence of human Retinoic Acid Receptor gamma (RARg), RARG (gene 5916) (P13631 whole entry, looked up, the tested form may be a part): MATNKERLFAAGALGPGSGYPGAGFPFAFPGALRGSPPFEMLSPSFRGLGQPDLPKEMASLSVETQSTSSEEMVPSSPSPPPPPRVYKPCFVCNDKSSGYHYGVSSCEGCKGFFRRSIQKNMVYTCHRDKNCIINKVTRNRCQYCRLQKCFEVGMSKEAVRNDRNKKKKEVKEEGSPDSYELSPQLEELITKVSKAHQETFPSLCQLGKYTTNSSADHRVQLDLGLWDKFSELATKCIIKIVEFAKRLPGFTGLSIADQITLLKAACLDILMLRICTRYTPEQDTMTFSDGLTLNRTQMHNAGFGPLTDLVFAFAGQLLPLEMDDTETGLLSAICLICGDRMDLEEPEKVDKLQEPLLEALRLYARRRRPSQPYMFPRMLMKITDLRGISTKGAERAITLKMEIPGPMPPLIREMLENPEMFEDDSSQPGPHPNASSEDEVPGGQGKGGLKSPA
Sequence of human Peroxisome Proliferator-activated Receptor delta (PPARd), PPARD (gene 5467) (Q03181 whole entry, looked up, the tested form may be a part): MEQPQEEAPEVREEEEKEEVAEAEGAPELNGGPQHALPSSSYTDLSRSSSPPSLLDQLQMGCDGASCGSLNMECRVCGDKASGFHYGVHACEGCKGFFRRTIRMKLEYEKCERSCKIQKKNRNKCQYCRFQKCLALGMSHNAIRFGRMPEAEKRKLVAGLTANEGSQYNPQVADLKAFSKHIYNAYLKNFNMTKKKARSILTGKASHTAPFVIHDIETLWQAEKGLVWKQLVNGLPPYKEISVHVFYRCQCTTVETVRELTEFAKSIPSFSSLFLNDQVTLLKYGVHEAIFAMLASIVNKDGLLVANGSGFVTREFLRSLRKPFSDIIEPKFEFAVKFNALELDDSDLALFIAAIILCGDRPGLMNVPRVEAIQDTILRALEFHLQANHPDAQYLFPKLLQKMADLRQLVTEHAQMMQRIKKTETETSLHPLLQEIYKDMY
Sequence of human Retinoid X Receptor beta (RXRb), RXRB (gene 6257) (P28702 whole entry, looked up, the tested form may be a part): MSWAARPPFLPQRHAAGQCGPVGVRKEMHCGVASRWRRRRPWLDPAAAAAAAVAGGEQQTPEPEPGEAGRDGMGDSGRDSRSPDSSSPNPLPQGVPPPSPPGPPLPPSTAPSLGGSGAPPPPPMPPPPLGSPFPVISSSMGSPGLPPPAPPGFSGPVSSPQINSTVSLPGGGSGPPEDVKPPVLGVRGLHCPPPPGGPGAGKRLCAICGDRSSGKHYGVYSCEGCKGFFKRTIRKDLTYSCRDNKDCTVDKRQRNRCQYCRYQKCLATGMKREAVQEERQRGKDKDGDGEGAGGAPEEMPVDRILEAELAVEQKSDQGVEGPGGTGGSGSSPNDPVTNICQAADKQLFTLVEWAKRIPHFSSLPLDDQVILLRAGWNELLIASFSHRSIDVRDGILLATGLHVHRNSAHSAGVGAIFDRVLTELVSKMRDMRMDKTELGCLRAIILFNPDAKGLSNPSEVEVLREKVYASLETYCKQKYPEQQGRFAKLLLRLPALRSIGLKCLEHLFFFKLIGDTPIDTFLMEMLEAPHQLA
Sequence of Nuclear receptor subfamily 1 group I member 2 (Homo sapiens) (O75469 whole entry, looked up, the tested form may be a part): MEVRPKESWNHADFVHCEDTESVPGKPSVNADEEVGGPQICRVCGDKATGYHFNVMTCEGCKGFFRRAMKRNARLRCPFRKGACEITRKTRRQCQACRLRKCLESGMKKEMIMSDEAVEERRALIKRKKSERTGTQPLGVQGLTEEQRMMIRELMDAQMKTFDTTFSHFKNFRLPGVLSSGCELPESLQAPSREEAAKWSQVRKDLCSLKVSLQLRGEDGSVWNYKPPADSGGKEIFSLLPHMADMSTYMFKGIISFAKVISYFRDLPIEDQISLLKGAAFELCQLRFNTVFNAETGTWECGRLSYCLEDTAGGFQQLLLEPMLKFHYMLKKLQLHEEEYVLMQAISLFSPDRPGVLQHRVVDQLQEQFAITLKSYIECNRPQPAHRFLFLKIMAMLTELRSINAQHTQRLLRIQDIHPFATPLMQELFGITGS
Sequence of human Thyroid Receptor alpha (THRa1), THRA (gene 7067) (P10827 whole entry, looked up, the tested form may be a part): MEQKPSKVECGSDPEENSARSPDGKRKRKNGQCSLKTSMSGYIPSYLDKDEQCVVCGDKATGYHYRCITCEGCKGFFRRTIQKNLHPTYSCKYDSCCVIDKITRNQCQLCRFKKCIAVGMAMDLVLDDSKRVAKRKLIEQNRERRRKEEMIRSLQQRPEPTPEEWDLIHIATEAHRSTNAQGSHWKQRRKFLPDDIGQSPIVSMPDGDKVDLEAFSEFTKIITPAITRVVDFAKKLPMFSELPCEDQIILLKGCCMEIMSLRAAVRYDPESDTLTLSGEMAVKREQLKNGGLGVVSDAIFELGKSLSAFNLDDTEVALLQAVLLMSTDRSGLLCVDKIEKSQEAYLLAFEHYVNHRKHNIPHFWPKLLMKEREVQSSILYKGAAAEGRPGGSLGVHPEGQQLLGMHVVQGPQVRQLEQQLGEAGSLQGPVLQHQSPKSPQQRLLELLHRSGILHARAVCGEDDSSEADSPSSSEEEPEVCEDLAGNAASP
Sequence of human Retinoic Acid Receptor beta (RARb), RARB (gene 5915) (P10826 whole entry, looked up, the tested form may be a part): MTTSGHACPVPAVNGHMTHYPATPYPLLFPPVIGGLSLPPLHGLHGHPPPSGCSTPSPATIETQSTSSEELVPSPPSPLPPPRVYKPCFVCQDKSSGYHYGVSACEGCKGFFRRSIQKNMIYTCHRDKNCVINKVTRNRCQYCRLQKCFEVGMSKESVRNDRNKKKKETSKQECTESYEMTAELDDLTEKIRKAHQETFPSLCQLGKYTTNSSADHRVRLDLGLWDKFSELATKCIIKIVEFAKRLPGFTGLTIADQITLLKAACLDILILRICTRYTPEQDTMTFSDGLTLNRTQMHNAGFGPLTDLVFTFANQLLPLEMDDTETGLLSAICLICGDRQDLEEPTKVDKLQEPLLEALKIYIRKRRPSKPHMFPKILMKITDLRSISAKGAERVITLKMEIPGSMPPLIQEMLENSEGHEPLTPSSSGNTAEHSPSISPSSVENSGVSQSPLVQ
Sequence of Peroxisome proliferator-activated receptor gamma (Homo sapiens) (P37231 whole entry, looked up, the tested form may be a part): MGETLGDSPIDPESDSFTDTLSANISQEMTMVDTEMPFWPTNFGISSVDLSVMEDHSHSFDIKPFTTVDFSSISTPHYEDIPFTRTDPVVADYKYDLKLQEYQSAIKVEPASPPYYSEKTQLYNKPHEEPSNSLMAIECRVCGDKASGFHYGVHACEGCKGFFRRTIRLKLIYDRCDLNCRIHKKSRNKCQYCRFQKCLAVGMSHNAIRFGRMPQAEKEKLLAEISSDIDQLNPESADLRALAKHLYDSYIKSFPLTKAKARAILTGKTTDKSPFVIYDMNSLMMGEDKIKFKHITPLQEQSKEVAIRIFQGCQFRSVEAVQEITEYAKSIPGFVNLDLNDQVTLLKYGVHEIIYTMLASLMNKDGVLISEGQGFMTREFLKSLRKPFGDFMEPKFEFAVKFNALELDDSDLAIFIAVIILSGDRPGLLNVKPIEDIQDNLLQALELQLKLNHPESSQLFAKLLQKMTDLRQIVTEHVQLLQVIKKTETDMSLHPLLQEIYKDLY
Sequence of human Peroxisome Proliferator-activated Receptor alpha (PPARa), PPARA (gene 5465) (Q07869 whole entry, looked up, the tested form may be a part): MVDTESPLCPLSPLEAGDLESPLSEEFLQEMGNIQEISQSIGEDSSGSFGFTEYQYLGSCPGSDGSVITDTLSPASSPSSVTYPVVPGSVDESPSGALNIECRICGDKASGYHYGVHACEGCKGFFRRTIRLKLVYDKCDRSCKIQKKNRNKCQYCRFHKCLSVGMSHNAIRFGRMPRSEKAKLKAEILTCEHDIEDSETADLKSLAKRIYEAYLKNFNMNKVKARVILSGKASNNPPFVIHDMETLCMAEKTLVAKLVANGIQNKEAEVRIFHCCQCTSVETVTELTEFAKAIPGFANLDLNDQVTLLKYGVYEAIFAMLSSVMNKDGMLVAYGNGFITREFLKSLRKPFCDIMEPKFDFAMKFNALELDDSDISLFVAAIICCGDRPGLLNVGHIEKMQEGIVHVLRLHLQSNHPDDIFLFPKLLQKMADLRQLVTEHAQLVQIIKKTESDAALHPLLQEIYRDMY
Sequence of human RAR-related Orphan Receptor beta (RORb), RORB (gene 6096) (Q92753 whole entry, looked up, the tested form may be a part): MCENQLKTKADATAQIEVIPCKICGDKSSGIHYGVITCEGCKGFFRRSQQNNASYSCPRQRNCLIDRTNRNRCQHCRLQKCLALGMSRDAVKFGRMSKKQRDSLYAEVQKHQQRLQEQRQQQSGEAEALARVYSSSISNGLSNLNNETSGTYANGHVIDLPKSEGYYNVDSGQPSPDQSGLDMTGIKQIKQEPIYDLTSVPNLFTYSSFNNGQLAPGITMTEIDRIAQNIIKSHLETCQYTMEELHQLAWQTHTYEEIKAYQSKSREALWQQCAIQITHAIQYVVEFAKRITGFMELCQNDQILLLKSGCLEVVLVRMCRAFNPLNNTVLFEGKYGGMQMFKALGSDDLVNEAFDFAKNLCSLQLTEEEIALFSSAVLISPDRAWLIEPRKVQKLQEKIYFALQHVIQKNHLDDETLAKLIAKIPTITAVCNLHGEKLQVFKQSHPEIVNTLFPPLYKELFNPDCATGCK

For the compound `O=C(O)CC(C(=O)O)S(=O)(=O)O` (centres undefined), the compound was classed as inactive in test [1], in [2], in [3] and in test [4].
Regarding `CCC1COC(=O)O1` (centres undefined), the call in test [1], in [2], in [5], in [6], in [3] and in [7] was inactive. The outcome in test [4] was inactive. In [8], the half-maximal activity concentration (AC50) was 70.1 µM (active).
Consider `CC1OC(=O)C(C)OC1=O` (centres undefined), for which the result in test [1], in test [2], in test [5], in test [6], in test [3] and in [7] was inactive.
As to `COC(C=C(C)CCC=C(C)C)OC`, the compound was called inactive in [1], in test [2], in [3], in test [9], in test [4] and in test [8]. The AC50 in test [6] was 57.2 µM (active).
Regarding `CCCCCCCCCCCCCCCCCCOS(=O)(=O)O`, the AC50 in test [1] is 27.4 µM (active); in test [2] it was 112 µM (active); in test [6], 8.35 µM (active); in [8] it was 34.3 µM (active). For the same compound, the outcome in test [3] and in test [10] was inactive.
`C/C=C/C=C/CCCCCCCO`: the call in [1], in [3], in test [4] and in test [10] was inactive. Moreover, the AC50 was 27.2 µM (active) in test [2] and 2.64 µM (active) in [6].
With `CC(=O)C(C)C`, the outcome in test [1], in [5], in test [11], in test [6], in test [3] and in test [12] was inactive. Moreover, the call in test [7] and in [4] was inactive.
Regarding `Cc1c[nH]c(=O)[nH]c1=O`, the compound was called inactive in test [1], in [2], in test [11], in test [3], in [12] and in test [4]. The compound was classed as inactive in test [8] and in [10].
For the compound `CCCCCCCCCCCCc1ccc(O)cc1`, the compound was classed as inactive in test [1], in test [2], in test [6], in test [12], in test [4] and in test [10]. The concentration at half-maximal activity (AC50) in test [3] was 3 µM (active); in test [8], 3.36 µM (active).
In the case of `CCCCCCCCCCCCC`, the compound was called inactive in test [1], in test [2], in [6], in [3], in test [4] and in test [8]. In test [10], the outcome was inactive.
In the case of `COC(=O)c1ccc(C(=O)OC)c(C(=O)OC)c1`, the AC50 is 12.6 µM (active) in test [1] and 34.5 µM (active) in test [6]. The compound was classed as inactive in test [2], in [11], in test [3] and in test [8].
With `CCCCC/C=C\C/C=C\CCCCCCCC(=O)O`, the values for the AC50 in test [1] and in test [6] were 28.9 µM (active) and 11.9 µM (active), respectively. Besides, the compound was classed as inactive in [2], in test [3] and in [4].
Take `C1CCSC1`: the compound was classed as inactive in [1], in test [2], in test [6], in test [8] and in test [10].
